Test results reported in ChEMBL document CHEMBL1961873, “Compounds: GSK PKIS; Assays: Nanosyn kinase panel” (2012).

Experiments:
[1] = molecular target: Mitogen-activated protein kinase 3 (Homo sapiens) (UniProt P27361); conditions: at 1 µM;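 also: values are mean percent inhibition of MAPK3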
[2] = molecular target: SRSF protein kinase 3 (Homo sapiens) (UniProt Q9UPE1); conditions: at 0.1 µM
[3] = molecular target: SRSF protein kinase 3 (Homo sapiens) (UniProt Q9UPE1); conditions: at 1 µM
[4] = molecular target: Mitogen-activated protein kinase 14 (Homo sapiens) (UniProt Q16539); conditions: at 0.1 µM
Sequence of Mitogen-activated protein kinase 14 (Homo sapiens) (Q16539 whole entry): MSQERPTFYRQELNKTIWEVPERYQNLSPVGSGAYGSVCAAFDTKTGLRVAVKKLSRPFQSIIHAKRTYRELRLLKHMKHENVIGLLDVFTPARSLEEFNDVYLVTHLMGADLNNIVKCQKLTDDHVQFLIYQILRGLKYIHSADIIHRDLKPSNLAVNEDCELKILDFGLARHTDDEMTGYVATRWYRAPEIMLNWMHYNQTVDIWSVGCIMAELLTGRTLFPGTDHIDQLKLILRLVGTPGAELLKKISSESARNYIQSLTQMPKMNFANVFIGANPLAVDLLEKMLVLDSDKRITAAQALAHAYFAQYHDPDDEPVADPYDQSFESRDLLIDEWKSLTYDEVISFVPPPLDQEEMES

[5] = molecular target: Mitogen-activated protein kinase 14 (Homo sapiens) (UniProt Q16539); conditions: at 1 µM
[6] = molecular target: Mitogen-activated protein kinase 11 (Homo sapiens) (UniProt Q15759); conditions: at 0.1 µM
Sequence of Mitogen-activated protein kinase 11 (Homo sapiens) (Q15759 whole entry): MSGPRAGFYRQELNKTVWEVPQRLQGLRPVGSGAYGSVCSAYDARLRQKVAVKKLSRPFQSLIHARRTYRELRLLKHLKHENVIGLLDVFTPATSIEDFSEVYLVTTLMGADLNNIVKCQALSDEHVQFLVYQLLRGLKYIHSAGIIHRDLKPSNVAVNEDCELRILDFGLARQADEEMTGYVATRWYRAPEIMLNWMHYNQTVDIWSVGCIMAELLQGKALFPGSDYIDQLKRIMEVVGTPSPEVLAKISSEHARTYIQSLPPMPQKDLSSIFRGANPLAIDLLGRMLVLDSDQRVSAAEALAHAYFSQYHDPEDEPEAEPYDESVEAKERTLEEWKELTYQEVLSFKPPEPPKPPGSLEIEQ

[7] = molecular target: Mitogen-activated protein kinase 11 (Homo sapiens) (UniProt Q15759); conditions: at 1 µM
[8] = molecular target: T1, Mitogen-activated protein kinase 13 (Homo sapiens) (UniProt O15264); conditions: at 0.1 µM
T1 sequence (whole entry): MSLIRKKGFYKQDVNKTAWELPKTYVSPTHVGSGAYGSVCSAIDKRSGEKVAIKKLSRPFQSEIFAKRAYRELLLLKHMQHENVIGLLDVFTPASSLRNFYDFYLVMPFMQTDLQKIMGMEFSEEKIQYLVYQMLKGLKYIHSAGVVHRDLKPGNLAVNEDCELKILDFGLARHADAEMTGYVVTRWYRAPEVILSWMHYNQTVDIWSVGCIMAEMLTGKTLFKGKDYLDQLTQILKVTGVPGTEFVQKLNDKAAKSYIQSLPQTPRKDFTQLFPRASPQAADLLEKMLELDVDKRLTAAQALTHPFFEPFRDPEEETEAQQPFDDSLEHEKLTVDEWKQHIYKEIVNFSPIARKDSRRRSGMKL

[9] = molecular target: T1, Mitogen-activated protein kinase 13 (Homo sapiens); conditions: at 1 µM
[10] = molecular target: T2, Mitogen-activated protein kinase 12 (Homo sapiens) (UniProt P53778); conditions: at 0.1 µM
T2 sequence (whole entry): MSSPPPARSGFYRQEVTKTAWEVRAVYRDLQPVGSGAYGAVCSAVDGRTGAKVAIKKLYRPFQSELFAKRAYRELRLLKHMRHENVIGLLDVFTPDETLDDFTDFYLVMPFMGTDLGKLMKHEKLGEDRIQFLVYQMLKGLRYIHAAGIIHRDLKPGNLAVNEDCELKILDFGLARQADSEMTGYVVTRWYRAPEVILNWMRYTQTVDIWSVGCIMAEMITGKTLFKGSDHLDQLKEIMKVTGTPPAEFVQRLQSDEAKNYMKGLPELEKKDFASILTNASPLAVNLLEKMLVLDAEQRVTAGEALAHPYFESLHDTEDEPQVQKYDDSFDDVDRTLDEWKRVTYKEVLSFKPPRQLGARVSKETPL

[11] = molecular target: T2, Mitogen-activated protein kinase 12 (Homo sapiens); conditions: at 1 µM
[12] = molecular target: SRSF protein kinase 1 (Homo sapiens) (UniProt Q96SB4); conditions: at 0.1 µM
Sequence of SRSF protein kinase 1 (Homo sapiens) (Q96SB4 whole entry, canonical isoform): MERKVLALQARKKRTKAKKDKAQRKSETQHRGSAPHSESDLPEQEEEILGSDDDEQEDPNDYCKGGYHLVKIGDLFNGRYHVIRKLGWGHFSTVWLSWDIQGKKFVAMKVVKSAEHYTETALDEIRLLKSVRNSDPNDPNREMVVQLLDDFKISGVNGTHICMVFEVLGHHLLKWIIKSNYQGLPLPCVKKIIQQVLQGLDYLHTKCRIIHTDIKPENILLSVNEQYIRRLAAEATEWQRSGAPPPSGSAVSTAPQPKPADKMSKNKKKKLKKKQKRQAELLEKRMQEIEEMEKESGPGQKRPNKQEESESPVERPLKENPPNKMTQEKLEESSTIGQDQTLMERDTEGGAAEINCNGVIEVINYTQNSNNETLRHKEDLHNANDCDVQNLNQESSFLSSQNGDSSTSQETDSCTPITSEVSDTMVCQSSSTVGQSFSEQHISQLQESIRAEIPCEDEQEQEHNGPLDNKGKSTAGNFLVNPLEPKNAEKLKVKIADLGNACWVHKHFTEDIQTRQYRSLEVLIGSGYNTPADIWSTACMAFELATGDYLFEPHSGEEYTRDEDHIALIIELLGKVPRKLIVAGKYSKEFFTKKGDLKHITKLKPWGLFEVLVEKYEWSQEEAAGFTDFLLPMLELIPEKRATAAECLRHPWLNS

[13] = molecular target: SRSF protein kinase 1 (Homo sapiens) (UniProt Q96SB4); conditions: at 1 µM
[14] = molecular target: Phosphatidylinositol 4,5-bisphosphate 3-kinase catalytic subunit alpha isoform (Homo sapiens) (UniProt P42336); conditions: at 0.1 µM
Sequence of Phosphatidylinositol 4,5-bisphosphate 3-kinase catalytic subunit alpha isoform (Homo sapiens) (P42336 whole entry, canonical isoform): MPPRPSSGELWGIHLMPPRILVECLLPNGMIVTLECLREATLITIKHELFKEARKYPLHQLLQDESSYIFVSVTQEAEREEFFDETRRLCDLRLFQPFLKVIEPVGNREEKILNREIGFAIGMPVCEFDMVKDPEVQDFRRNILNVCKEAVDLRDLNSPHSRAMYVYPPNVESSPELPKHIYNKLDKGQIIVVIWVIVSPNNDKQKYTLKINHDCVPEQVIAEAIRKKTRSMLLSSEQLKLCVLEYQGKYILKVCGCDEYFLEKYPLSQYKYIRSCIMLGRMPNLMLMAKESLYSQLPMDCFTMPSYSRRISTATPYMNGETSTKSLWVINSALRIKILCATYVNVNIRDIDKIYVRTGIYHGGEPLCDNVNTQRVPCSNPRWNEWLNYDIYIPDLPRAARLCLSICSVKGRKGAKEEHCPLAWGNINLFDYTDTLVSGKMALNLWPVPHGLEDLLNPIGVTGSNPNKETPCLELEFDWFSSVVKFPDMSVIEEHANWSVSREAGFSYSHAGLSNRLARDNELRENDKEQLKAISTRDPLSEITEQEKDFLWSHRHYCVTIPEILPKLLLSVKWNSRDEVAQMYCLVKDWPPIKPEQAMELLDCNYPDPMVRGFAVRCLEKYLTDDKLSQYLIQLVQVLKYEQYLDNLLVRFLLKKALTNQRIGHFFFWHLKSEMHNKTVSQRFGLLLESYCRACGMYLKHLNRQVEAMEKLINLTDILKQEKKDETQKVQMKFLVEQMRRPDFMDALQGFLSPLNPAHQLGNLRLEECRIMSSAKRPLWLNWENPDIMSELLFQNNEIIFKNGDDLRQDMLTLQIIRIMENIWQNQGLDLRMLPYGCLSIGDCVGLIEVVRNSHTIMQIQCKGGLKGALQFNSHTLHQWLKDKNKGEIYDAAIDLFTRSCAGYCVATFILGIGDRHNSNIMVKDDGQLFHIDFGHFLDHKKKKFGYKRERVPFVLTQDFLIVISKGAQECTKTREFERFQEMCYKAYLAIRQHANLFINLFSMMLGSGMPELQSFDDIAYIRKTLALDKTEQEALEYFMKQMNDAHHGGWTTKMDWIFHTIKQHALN

[15] = molecular target: Phosphatidylinositol 4,5-bisphosphate 3-kinase catalytic subunit alpha isoform (Homo sapiens) (UniProt P42336); conditions: at 1 µM
[16] = molecular target: T3, Phosphatidylinositol 4,5-bisphosphate 3-kinase catalytic subunit delta isoform (Homo sapiens) (UniProt O00329); conditions: at 0.1 µM
T3 sequence (whole entry): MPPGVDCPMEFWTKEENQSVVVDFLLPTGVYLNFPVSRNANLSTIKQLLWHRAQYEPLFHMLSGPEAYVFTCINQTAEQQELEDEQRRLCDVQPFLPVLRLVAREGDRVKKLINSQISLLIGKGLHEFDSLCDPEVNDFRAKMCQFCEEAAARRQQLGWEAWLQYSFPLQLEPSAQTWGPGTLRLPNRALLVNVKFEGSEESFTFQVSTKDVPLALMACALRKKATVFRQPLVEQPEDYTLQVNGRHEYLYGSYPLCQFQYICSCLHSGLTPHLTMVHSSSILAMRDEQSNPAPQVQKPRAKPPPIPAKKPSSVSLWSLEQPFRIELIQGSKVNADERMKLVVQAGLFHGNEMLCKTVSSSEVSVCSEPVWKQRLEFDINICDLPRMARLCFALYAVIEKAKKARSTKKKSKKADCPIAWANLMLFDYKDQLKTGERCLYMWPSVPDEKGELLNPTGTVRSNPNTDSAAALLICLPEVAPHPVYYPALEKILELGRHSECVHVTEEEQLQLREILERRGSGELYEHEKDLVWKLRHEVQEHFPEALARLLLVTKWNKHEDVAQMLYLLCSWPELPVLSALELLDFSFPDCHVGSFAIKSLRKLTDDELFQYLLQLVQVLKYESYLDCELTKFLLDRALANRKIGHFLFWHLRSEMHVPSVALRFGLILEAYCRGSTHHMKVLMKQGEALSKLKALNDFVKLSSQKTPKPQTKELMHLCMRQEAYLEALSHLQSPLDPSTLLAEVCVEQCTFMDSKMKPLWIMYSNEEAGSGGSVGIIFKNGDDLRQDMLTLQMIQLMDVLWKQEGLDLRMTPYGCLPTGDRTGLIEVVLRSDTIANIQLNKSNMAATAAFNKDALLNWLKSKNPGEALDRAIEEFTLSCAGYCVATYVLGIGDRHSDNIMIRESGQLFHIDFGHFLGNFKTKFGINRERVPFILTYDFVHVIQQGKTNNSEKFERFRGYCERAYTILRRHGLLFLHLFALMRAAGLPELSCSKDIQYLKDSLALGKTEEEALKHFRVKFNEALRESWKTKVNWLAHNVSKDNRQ

[17] = molecular target: T3, Phosphatidylinositol 4,5-bisphosphate 3-kinase catalytic subunit delta isoform (Homo sapiens); conditions: at 1 µM
[18] = molecular target: Phosphatidylinositol 4-kinase beta (Homo sapiens) (UniProt Q9UBF8); conditions: at 0.1 µM
Sequence of Phosphatidylinositol 4-kinase beta (Homo sapiens) (Q9UBF8 2-816 limits assumed): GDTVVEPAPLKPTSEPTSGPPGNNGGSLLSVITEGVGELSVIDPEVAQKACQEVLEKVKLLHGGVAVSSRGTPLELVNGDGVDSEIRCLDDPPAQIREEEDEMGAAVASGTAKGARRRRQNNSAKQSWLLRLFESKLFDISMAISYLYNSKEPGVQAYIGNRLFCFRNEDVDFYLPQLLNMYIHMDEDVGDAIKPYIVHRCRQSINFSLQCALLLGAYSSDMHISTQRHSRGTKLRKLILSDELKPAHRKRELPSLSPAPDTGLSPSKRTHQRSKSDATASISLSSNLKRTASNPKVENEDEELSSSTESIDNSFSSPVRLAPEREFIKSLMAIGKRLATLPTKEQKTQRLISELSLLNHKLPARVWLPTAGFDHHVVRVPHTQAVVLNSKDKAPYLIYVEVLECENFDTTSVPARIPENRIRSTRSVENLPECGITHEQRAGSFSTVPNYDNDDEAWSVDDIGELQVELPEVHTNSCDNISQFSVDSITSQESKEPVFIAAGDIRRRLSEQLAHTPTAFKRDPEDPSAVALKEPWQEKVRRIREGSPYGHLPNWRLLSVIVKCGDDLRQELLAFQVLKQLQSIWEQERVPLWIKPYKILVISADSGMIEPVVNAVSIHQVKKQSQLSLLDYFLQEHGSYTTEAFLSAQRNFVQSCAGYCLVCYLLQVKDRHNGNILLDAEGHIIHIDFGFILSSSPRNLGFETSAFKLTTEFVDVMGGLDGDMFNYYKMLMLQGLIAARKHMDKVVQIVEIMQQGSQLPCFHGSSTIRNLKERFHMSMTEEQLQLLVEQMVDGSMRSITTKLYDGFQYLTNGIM

[19] = molecular target: Phosphatidylinositol 4-kinase beta (Homo sapiens) (UniProt Q9UBF8); conditions: at 1 µM
[20] = molecular target: Sphingosine kinase 1 (Homo sapiens) (UniProt Q9NYA1); conditions: at 0.1 µM;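 also: mean percent inhibition of SPHK1 activity, measured within the GSK PKIS screening panel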
Sequence of Sphingosine kinase 1 (Homo sapiens) (Q9NYA1 whole entry): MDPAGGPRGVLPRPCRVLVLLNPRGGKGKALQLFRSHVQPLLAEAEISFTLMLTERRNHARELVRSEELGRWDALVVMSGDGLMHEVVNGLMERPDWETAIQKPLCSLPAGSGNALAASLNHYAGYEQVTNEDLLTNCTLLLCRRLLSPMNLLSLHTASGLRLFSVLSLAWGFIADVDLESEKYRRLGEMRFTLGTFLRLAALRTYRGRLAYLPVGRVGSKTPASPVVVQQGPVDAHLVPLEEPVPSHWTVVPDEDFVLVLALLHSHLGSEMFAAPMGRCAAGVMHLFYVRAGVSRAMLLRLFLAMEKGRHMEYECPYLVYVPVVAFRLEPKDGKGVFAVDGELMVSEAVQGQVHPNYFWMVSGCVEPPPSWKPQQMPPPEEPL

Sequence of Mitogen-activated protein kinase 3 (Homo sapiens) (P27361 whole entry): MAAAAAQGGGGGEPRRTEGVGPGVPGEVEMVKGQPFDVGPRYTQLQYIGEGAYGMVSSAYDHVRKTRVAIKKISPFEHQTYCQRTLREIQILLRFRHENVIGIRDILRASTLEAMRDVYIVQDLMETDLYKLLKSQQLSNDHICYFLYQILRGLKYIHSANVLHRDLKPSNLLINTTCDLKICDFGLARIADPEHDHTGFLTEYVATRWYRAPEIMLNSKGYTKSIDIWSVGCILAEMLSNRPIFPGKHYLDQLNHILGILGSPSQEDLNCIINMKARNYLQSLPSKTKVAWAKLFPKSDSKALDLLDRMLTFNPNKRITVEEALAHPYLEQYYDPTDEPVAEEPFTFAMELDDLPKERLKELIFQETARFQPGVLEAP
Sequence of SRSF protein kinase 3 (Homo sapiens) (Q9UPE1 whole entry): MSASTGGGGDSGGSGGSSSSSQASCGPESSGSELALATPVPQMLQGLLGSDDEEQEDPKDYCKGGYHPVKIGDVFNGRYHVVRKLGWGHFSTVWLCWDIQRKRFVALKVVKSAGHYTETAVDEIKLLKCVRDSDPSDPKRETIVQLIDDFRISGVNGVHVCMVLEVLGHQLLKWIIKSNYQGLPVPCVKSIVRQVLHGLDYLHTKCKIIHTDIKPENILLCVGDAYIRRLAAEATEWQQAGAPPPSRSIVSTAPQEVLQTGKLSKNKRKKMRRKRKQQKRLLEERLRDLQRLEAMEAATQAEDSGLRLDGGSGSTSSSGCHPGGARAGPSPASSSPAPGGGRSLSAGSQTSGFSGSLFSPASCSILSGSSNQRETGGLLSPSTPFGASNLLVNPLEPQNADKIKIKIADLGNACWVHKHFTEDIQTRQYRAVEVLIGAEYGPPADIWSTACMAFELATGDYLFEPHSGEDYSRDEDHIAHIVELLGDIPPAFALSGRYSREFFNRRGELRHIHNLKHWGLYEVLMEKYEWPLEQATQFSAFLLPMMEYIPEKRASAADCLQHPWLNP

SMILES | inhibition [1] [%] | inhibition [2] [%] | inhibition [3] [%] | inhibition [4] [%] | inhibition [5] [%] | inhibition [6] [%] | inhibition [7] [%] | inhibition [8] [%] | inhibition [9] [%] | inhibition [10] [%] | inhibition [11] [%] | inhibition [12] [%] | inhibition [13] [%] | inhibition [14] [%] | inhibition [15] [%] | inhibition [16] [%] | inhibition [17] [%] | inhibition [18] [%] | inhibition [19] [%] | inhibition [20] [%]
Cc1ccc2c(c1)/C(=N/Nc1ccc(S(N)(=O)=O)cc1)C(=O)N2 | 1.36 | -0.75 | -2.57 | 1.29 | 5.27 | 3.1 | 6.52 | -0.85 | 0.5 | 0.27 | -0.05 | -2.83 | -5.98 | -1.13 | 8.11 | 1.23 | 2.01 | 6.34 | 1.81 | -1.11
COc1cc2ncnc(Nc3ccc(C)c(O)c3)c2cc1OC | 7.04 | -1.99 | 0.42 | 5.71 | 22.1 | 6.38 | 17.4 | -2.57 | 6.31 | 2.43 | 4.08 | -1.2 | -0.28 | 4.07 | 7.27 | 1.27 | 4.88 | -1.03 | -0.17 | 4.48
COC(=O)Nc1nc2cc(Oc3ccc(NC(=O)Nc4cccc(Br)c4)cc3)ccc2[nH]1 | 3.83 | -0.78 | 1.64 | 7.25 | 17.1 | 7.96 | 17 | 2.44 | 0.89 | 2.07 | 1.52 | -2.5 | -2.45 | 0.99 | 8.57 | 1.03 | 7.1 | 0.03 | -5.6 | -1.27
COC(=O)c1ccc2c(c1)C(=Cc1cc(Br)c(O)c(Br)c1)C(=O)N2 | 5.46 | 3.56 | -0.06 | 5.88 | 7.6 | 2.64 | 4.68 | 3.43 | 5.81 | 4.05 | 7.78 | -4.19 | -1.41 | 20.2 | 71.1 | -9.64 | -7.81 | 43.6 | 87.4 | 1.25
COc1cccc(-n2ncc3c(N/N=C/c4ccc(S(C)(=O)=O)cc4)ncnc32)c1 | 1.55 | -0.64 | 1 | -3.8 | 4.7 | 0.81 | 1.99 | 1.44 | 6.79 | 2.12 | 2.32 | -0.76 | 0.02 | 1.3 | 1.54 | 1 | 2.43 | -0.72 | -2.28 | -1.72
CN(C)C(=O)O[C@H]1CN[C@H](C#Cc2cc3ncnc(Nc4ccc(OCc5cccc(F)c5)c(Cl)c4)c3s2)C1 | 3.14 | 0.23 | -1.8 | 1.35 | 7 | 0.51 | 1.53 | -0.2 | 2.51 | 0.18 | 1.22 | -0.93 | -1.25 | 1.47 | 31.7 | 1.7 | 17.4 | 4.95 | -3.29 | 0.36
NS(=O)(=O)c1ccc(-c2cc3ccncc3cc2OCc2ccccc2)cc1 | 3.1 | -2.09 | 3.53 | 7.07 | 8.35 | 2.71 | 6.57 | 5.51 | 3.8 | -0.17 | 2.36 | -1.87 | 0.04 | 3.71 | 4.7 | 1.97 | 2.98 | 3.31 | 0.15 | 1.82
Cc1ccc(O)cc1Nc1ccnc2ccc(S(C)(=O)=O)cc12 | 2.62 | -1.95 | -1.35 | 14 | 58.8 | 9 | 34.2 | 2.61 | 6.26 | 0.62 | 3.79 | -0.84 | 2.51 | 9.67 | 39.6 | 10.9 | 50.7 | -3.87 | 1.39 | 1.12
N#Cc1cccc(Nc2nccc(-c3cnn4ncccc34)n2)c1 | 35.8 | 0.24 | 3.11 | 3.74 | 14.6 | 3.01 | 14 | 12.9 | 47.1 | 4.57 | 26.4 | 0.8 | 23 | 6.65 | 23.3 | 3.45 | 21.2 | -5.91 | 14.8 | -0.07
CCS(=O)(=O)c1ccc(OC)c(Nc2ncc(-c3cccc(OC)c3)o2)c1 | -2.17 | 0.87 | 0.2 | 4.78 | 7.73 | 1.06 | 5.17 | 1.24 | 4.76 | -4.79 | 2.08 | -1.9 | -1.28 | 1.81 | 2 | 3.48 | 3.98 | 3.39 | -0.15 | -0.07
CN(c1ccc(NC(=O)Nc2ccc(OC(F)(F)F)cc2)cc1)c1ccnc(Nc2cccc(S(N)(=O)=O)c2)n1 | 3.33 | -1.09 | 16.6 | 4.8 | 13.6 | 4.81 | 16.7 | 2.86 | 6.6 | 2.28 | 11.2 | -0.74 | 1.1 | 2.98 | 5.04 | 1.08 | 3.29 | -1.47 | 3.37 | -0.13
Nc1ccc(C#Cc2cncnc2Nc2ccc(OCc3cccc(F)c3)c(Cl)c2)cc1 | 1.8 | -1.31 | -1.26 | 7.8 | 8.07 | 5.64 | 6.16 | 2.44 | 1.41 | 2.15 | 2.1 | -1.42 | -0.29 | 2.27 | 3.14 | 0.98 | 1.62 | 5.59 | 0.07 | 0.21
COc1cccc(-n2nc(C)c3c(N/N=C(\C)c4ccncc4)ncnc32)c1 | -1.26 | -0.29 | -1.75 | 1.46 | 0.91 | 1.51 | 0.17 | -0.04 | -0.68 | -0.13 | 0.35 | -2.19 | -2.27 | -0.84 | -0.14 | -1.39 | 6.02 | -2.42 | -3.63 | 1.12
